# Screening results: PubChem BioAssay, National Center for Advancing Translational Sciences (NCATS)
# DT40 TDP1 CPT – qHTS for Inhibitors of human tyrosyl-DNA phosphodiesterase 1 (TDP1): qHTS in cells in presence of CPT. AID 686979, 2013. chicken DT40 Tdp1-/-;hTDP1 cells + 20 nM CPT, ATP luminescence, 48 h. Potency, µM (series often up to 46.2 µM), without a hit: at the top dose activity change, negative = growth inhibition, actives largely listed as inhibitors. 420,000 tested, 12% active; note: potency is the fitted concentration of half-maximal effect; nearly all actives have a fitted effect of over 55% in size
#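 Cell growth measured by CellTiter-Glo luminescence after a minimum 48 h, 37 C compound exposure with 20 nM CPT in Tdp1-knockout DT40 cells stably expressing hTDP1, seeded 400/well; qHTS titration format.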
# IL-1B inflam inh – qHTS for Inhibitors of Inflammasome Signaling: IL-1-beta AlphaLISA Primary Screen | activity change, % at 57.5 µM | THP-1 LPS/ATP IL-1B secretion, AlphaLISA, 16 h; stronger effect = lower value | 360,000 tested, 4.7% active; in the data active = activity change below about -50%; inconclusive = mostly about -30% to -49%
#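 Secreted IL-1B measured by AlphaLISA bead assay after 16 h compound exposure of THP-1 cells; compounds (final up to 57.5 uM) added 1 h before LPS (250 ng/mL) and ATP (1.25 mM) stimulation; lower signal means less secretion.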
# HT1080 IDH1KD tx – qHTS for induction of synthetic lethality in tumor cells producing 2HG: qHTS for the HT-1080-IDH1KD cell line; HT-1080 IDH1 knockdown viability, ATP luminescence, 48 h; Potency, µM (titrated, usually from 46.1 µM), for the others: at the top dose activity, negative = toxicity, hits mostly cytotoxic; 360,000 tested, 2% active; AID 686971, 2013;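 note: potency is the fitted concentration of half-maximal effect; 0% = DMSO wells and -100% = cell-free medium wells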
#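 Knockdown cells (IDH1KD HT-1080) received compounds 2 h after plating at 750 cells/well and were kept 48 h at 37 °C in 5% FBS RPMI. A CellTiter-Glo luminescence read gave % activity for curve fitting.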
# HT1080NT lethal – qHTS for induction of synthetic lethality in tumor cells producing 2HG: qHTS for the HT-1080-NT fibrosarcoma cell line | Potency, µM (titrated, usually from 46.1 µM), without a hit: at the highest dose activity, negative = less viability, actives largely listed as cytotoxic | AID 686970, 2013 | HT-1080-NT fibrosarcoma viability, CellTiter-Glo ATP luminescence, 48 h | 360,000 tested, 1.6% active;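 note: NT is the 2HG producing partner of a matched IDH1 knockdown line; potency is the fitted concentration of half-maximal effect; 0% = DMSO-treated cells and -100% = media-only wells without cells; nearly all actives have a fitted effect of over 55% in size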
#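 A 48-hour cytotoxicity screen used HT-1080-NT cells plated 2 hours before compound delivery. ATP-based CellTiter-Glo luminescence measured viability, normalized to DMSO and no-cell controls.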
# TDP1 cell noCPT – qHTS for Inhibitors of human tyrosyl-DNA phosphodiesterase 1 (TDP1): qHTS in cells in absence of CPT; Potency, µM (top dose mostly 46.2 µM), for the others: at the top dose activity change, negative = growth inhibition, actives largely listed as inhibitors; DT40 Tdp1-/- hTDP1 cells, no CPT, ATP luminescence, 48 h; 420,000 tested, 15% active; note: potency is the fitted concentration of half-maximal effect; nearly all actives have a fitted effect of over 55% in size
#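 No-CPT arm: Tdp1-/-;hTDP1 DT40 cells (400/well) plus compounds, incubated ≥48 hr at 37 °C. Readout CellTiter-Glo luminescence.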
# Starred values were filed as active, the others as inactive; ? = inconclusive; . = no result given. The list is not random: actives were taken first. Their share in the collection is about 19%. Unless noted, calls come from the whole dose curve; as a rule, active = well fitted curve in the direction sought with a large enough effect; inconclusive = small, poorly fitted or top-dose-only effect, or another doubt; inactive = no such curve, though single readings can be large; an effect the other way counts as inactive or inconclusive. Unless noted, % is set by controls: 0 for no effect and ±100 for the full control effect.
SMILES,DT40 TDP1 CPT,IL-1B inflam inh,HT1080 IDH1KD tx,HT1080NT lethal,TDP1 cell noCPT
COc1ccc(C2OC(=O)CC2C(=O)N2CCN(c3cc(Cl)ccc3C)CC2)cc1OC (centres undefined),20.6µM*,-3.2,4.1%,0.2%,?
O=C(C1CCCCC1)N1CCC(CO)(Cc2ccccc2Cl)CC1,?,?,2.3%,0.4%,20.6µM*
Cc1nnc2sc(-c3ccc(NC(=O)CSc4ccc(Cl)cc4)cc3)nn12,-21.8%,?,-2.1%,-2.0%,-15.0%
Cc1cccc(-n2c(C)c(-c3ccccc3)[nH]c2=S)c1,?,-15.4,1.8%,2.1%,?
CC1=C(C(=O)OCc2ccc(C)cc2)C(c2ccccc2C(F)(F)F)CC(=O)N1 (centres undefined),23.1µM*,.,.,.,20.6µM*
CC(C)OC(=O)C(=O)NNc1ccccc1,-1.3%,18.5,9.2µM*,7.31µM*,-17.0%
CCc1ccccc1-n1nnnc1-c1cnccc1C(F)(F)F,?,23.4,0.2%,1.2%,-24.0%
Cc1ccc(NC(=O)CSCC(=O)NCCc2ccccn2)c(C)c1,4.7%,22.4,10.8%,12.9%,6.4%
O=C(Nc1ccc(S(=O)(=O)N2CCCC2)cc1)C1COc2ccccc2O1 (centres undefined),?,4.0,2.5%,-1.1%,?
Cc1cc(OCCOc2cccc3cccnc23)cc(C)c1Cl,14.6µM*,-12.5,?,?,18.4µM*
COc1cc(NC(=O)c2cc(-c3ccccc3)on2)cc(OC)c1OC,?,-14.1,1.5%,2.9%,13µM*
COc1cc(N)c2ncccc2c1Cl,?,-3.2,3.5%,3.8%,-18.1%
Cc1ccc(S(=O)(=O)Nc2cccc(-c3ccc(N4CCCCCC4)nn3)c2)cc1C,?,-3.2,-7.8%,?,23.1µM*
Brc1ccc(-c2nnc3n2C2(CCCC2)Cc2ccccc2-3)o1,?,11.3,-23.7%,-3.8%,?
CCOC(=O)C1(Cc2cccc(OC)c2)CCN(Cc2cccc(OC)c2OC)CC1,?,-65.1*,?,?,18.4µM*
COCC(=O)Nc1cc(C(=O)N2CCCC2c2nccs2)c2c(c1)nc(-c1ccncc1)n2C (centres undefined),21.8%,.,.,.,-14.9%
COC(=O)COc1ccc(Oc2nc(NC(C)(C)C)nc(N3CCOCC3)n2)nn1,-23.4%,.,.,.,-5.4%
CCn1c(COc2ccccc2Cl)nnc1SCC(=O)Nc1ncccc1C,-8.9%,-1.1,7.3%,2.3%,0.5%
CCCc1ccc(NC(=O)C2CCCN(c3cnccn3)C2)cc1 (centres undefined),20.6µM*,-10.5,1.2%,1.4%,20.6µM*
CCN(CC)C(=O)CSc1nc2c(sc(=S)n2-c2ccccc2)c(=O)n1Cc1ccco1,23.1µM*,-64.3*,-2.9%,-17.6%,?
COC(=O)c1cccc(S(=O)(=O)N(Cc2ccco2)Cc2cc3cc(OC)ccc3[nH]c2=O)c1,29.1µM*,-4.0,-27.7%,-27.6%,?
CCc1ccc(C2CC(c3cccc(OC)c3)n3nc(N)nc3N2)cc1 (centres undefined),?,-23.5,13.4%,12.6%,?
Cc1cc(S(=O)(=O)n2[nH]c(=O)c(CCO)c2C)c(Cl)cc1Cl,16.4µM*,-8.7,0.6%,0.0%,?
Cn1nccc1-c1ccc(C(=O)Nc2cccc(NS(C)(=O)=O)c2)c2occc12,?,-50.2*,-8.0%,-8.8%,25.9µM*
O=C(N/N=C/c1cc([N+](=O)[O-])cc(Br)c1O)C12CC3CCC(CC(C3)C1)C2,?,0.0,5.4%,0.0%,23.1µM*
